For 67 molecules, INHIBITION results are on record in ChEMBL document CHEMBL4513216, “Probing the Open Global Health Chemical Diversity Library for Multistage-Active Starting Points for Next-Generation Antimalarials” (ACS Infect Dis, 2020).

Out of some 69,000 compounds screened, about 8,600 (12%) showed an effect of 50% or more. For the sample, strong results were picked, then their nearest neighbours and some compounds at random.

For this experiment, the system named is Plasmodium berghei. Description: Screen against P. berghei liver stage (PbLuc), transformed with Luciferase, at 10uM. The format is functional, HepG2. To be noted: tested at 10 uM.
`COc1c(C2CCCN2C(=O)c2cc(C)on2)c(C)nn1C` (configuration not stated): the INHIBITION is reported as 14.1%. For `O=C(Nc1cccnc1)C1=Cc2ccccc2OC1`, the INHIBITION stood at -25%. The same measure for `CSCC1CCCN(c2ncnc3oc(C)nc23)C1` (configuration not stated): -0.532%; for `CCn1cnnc1C1CCN(C(=O)c2ccc3cc[nH]c3c2)CC1`: 30.8%; for `CCn1c(CN(C)C(=O)c2ccc(O)nc2)nc2ccccc21`: -82.4%. The same measure for `Cc1cn2c(n1)CCC(NC(=O)c1cncnc1C)C2` (configuration not stated): -0.219%; for `CC(C)N1CCC(c2ccnc3c(C(=O)N4CCCC4)ncn23)CC1`: 60%. With `Cc1nc(CN2CCN(C(=O)c3scnc3C)CC2)cs1` the figure was -17.1%; with `COCC(=O)N1CCCC2(CCN(CCN3CCCC3)CC2)C1`, -12.1%. As for `CC/N=c1\nc(NCC)nc2n1C(O)(Nc1cccc(Cl)c1Cl)CS2` (configuration not stated), the INHIBITION is given as 28.6%. The same measure for `CCC(CCN)n1ccc(C(F)(F)F)n1` (configuration not stated): 35.2%; for `CCCN1CCCn2c(nc(CNC(=O)c3nccn3C)cc2=O)C1`: 66.8%; for `O=C(COCC(=O)N1CCCCCC1)NCc1cccc(Br)c1`: 14.1%. With `Cc1cc2c(cc1Cl)C=CC1(CCN(C(=O)N3CCOCC3)CC1)O2` the figure was 89.9%; with `CC(C)NC(=O)CC1COC2(CCN(Cc3cccnc3)CC2)C1` (configuration not stated), 13.7%; with `Cc1ncnc2c1CCN(c1ccccn1)CC2`, -15.6%.

Take `CCCc1cc(C(=O)N(Cc2cccnc2)Cc2cccnc2)[nH]n1`: the INHIBITION is listed as 6.28%. Regarding `CCN(CC)[C@@H]1CN(Cc2nccn2C)[C@@H]2CCCO[C@H]12`, the INHIBITION came out at 20.1%. Turning to `O=C(Cc1cccs1)N1CCC(O)(CN2CCc3ccccc3C2)C1` (configuration not stated), the INHIBITION was 38.2%. With `Cc1cc(NC(N)=O)ccc1C(=O)N(C)C` the figure was 61%; with `COc1ccccc1OC1CCN(C(=O)CCCN2CCOCC2)CC1`, 23.8%. With `CC(C)c1nnc(NC(=O)CN2C(=O)c3ccccc3NC2C(C)C)s1` (configuration not stated) the figure was 19.4%; with `O=C(NC1CCN(CC2CCCC2)C1)N1CCC(OCC2CC2)CC1` (configuration not stated), 39.7%; with `c1ccc(Sc2ccc3c(c2)OCO3)c(CNC2=NCCN2)c1`, 87.1%. With `O=C1N(Cc2cccc(Cl)c2)CCC12CCCNC2` (configuration not stated) the figure was -15.9%; with `CCS(=O)(=O)c1ccc2c(c1)N1CCS(=O)(=O)N=C1O2`, 20.1%.

Turning to `Cc1cc(CNc2nccc(N)n2)c2[nH]c(C)c(C)c2c1`, the INHIBITION was determined as 66.9%. The same measure for `Cc1nccn1CCC1CCN(C2CCC3(CCNCC3)CC2)CC1`: 12.1%. As for `CCOc1nnc(CN(CC)CC(=O)Nc2c(F)cccc2F)s1`, the INHIBITION came out at 69.1%. On to `CCc1ccc(CNc2cc(-c3ccoc3C)nn2CCO)o1`, for which the INHIBITION worked out at 54.4%. With `CC(C)Cc1cc(C(=O)O)nc2[nH]c(=O)[nH]c(=O)c12` the figure was 41.2%; with `O=C(COCCc1ccccc1)N1CCCC(n2cncn2)C1` (configuration not stated), 7.12%; with `O=C1NCC2(CCN(C(=O)c3ccc4c(c3)CCCO4)CC2)O1`, 70.4%.

Take `c1c2c(nn1CC1CC1)C(CNC1CCOCC1)OCC2` (configuration not stated): the INHIBITION is listed as 15.3%. The same measure for `Cc1cc(C)n2ncc(CN3C[C@@H](O)[C@H](Oc4ccccc4)C3)c2n1`: -5.71%; for `Cc1nnc2ccc(OCCNS(C)(=O)=O)nn12`: 5.91%; for `COc1ccccc1C(=O)N1CCCC1c1ncc2c(n1)CCNC2` (configuration not stated): 26.3%. The same measure for `CN(C)CCOCc1cncc2c1CCN(C1CCOCC1)C2`: 12.6%.

Regarding `Cc1nccc(C2CCCN(S(=O)(=O)N3CCOCC3)C2)n1` (configuration not stated), the INHIBITION is 24.075%.

Turning to `Cn1cc(CNC2CCc3c(ccc(=O)n3Cc3ccncc3)C2)cn1` (configuration not stated), the INHIBITION was found to be 42.1%.

As to `Cc1nccn1[C@@H]1CC[C@@H](N(C)S(=O)(=O)c2ccccc2F)[C@H]1O`, the INHIBITION is listed as -0.05%.

On to `CC(C1CCN(Cc2ccc(N(C)C)nc2)CC1)N1CCOCC1` (configuration not stated), for which the INHIBITION amounted to 36.2%. As to `O=C1Cc2cc(NC(=O)N3CCCN(Cc4cccs4)CC3)ccc2N1`, the INHIBITION came out at 42.7%. With `O=C(c1ccccn1)N1CC[C@H]2[C@H]1CCN2S(=O)(=O)C1CC1` the figure was -60.2%; with `O=c1c(Cc2ccccc2)c(O)ccn1Cc1cccs1`, -23.5%; with `c1cnc(N2CCN(CCn3ccnc3-c3c[nH]cn3)CC2)nc1`, 14.5%. Turning to `Cc1cnc2n1CCN(C)C21CCN(CC2CC2)CC1`, the INHIBITION was 12.1%. In the case of `Cc1nn(C)cc1S(=O)(=O)N[C@@H]1CCC[C@@H](n2ccnc2)[C@@H]1O`, the INHIBITION turned out to be 7.19%. In the case of `Fc1cccc(N2CCCC3(CN(Cc4ccccn4)CCO3)C2)c1` (configuration not stated), the INHIBITION is given as -9.42%.

Turning to `CC(C)CN(Cc1nc2c(cnn2C)c(=O)[nH]1)CC(C)C`, the INHIBITION amounted to -33.55%. `Cc1cccc(O[C@H]2COCCN(Cc3sc(C)nc3C)C2)n1`: the INHIBITION is -60.9%. The same measure for `CNCC(=O)N1CC(c2cc(Nc3nc(C)cs3)nc(C)n2)C1`: -47.8%; for `CCn1nc(C)cc1C(=O)NCc1noc(C(C)(C)C)n1`: 27.5%. Take `Cn1ccnc1CN1CCC2(CC1)Cc1ccccc1CNC2=O`: the INHIBITION came to 23.6%. With `CCS(=O)(=O)NCC1CCN(c2cnccn2)CC1`, the INHIBITION is 40%. With `Cn1cc(C2=CCN(CCC(=O)NCc3ccc(Cl)cc3)CC2)cn1` the figure was 33.7%.

On to `Cc1cc(C(=O)NCc2ccccn2)no1`, for which the INHIBITION came to -1.88%. With `COCCCNC(=O)CN(C)C(=O)c1ccccc1O`, the INHIBITION stood at 20.4%. In the case of `COc1cc(CN)c(OC)c2c1OCO2`, the INHIBITION is given as -3.48%. With `COc1coc(CN2CCCC(CCc3ccccc3C)C2)cc1=O` (configuration not stated) the figure was 46.4%. With `CCNC(=O)c1cnc(Sc2nccn2C)c(Cl)c1` the figure was 62.8%. With `CCCC1c2cccn2CCN1C(=O)Cn1cnc2sc(C)cc2c1=O` (configuration not stated) the figure was 11.35%.

Take `COc1c(C2CC(=O)Nc3[nH]ncc32)cc2c(c1OC)OCO2` (configuration not stated): the INHIBITION is on record as 7.38%.

As for `Cc1ccc(C(C(=O)NC(C)(C)CN2CCCC2)N(C)C)cc1` (configuration not stated), the INHIBITION is given as 35.7%. With `Cc1cc(N2CCN(Cc3nccn3C)CC2)cc(C)n1` the figure was 4.92%; with `CC(Nc1ncnc2sccc12)c1cnn(C)c1` (configuration not stated), 38.7%; with `Cc1nc(C(=O)N2CCN(C(=O)N(C)C)[C@@H]3CS(=O)(=O)C[C@@H]32)cs1`, 57.8%.
